Data taken from PubChem BioAssay (Tox21).
“And” between values parts separate entries of the source, which are not always exact repeats. Equal entries are not always repeated. Results filed as inconclusive are left out. Entries that show only a call come without a potency. Some structures have more than one record in an assay (separate samples or runs), and their calls can disagree. The source made the active and inactive calls. Unless noted, the call rests on the fitted dose curve.

Experiments:
[1] = Nuclear factor erythroid 2-related factor 2/antioxidant responsive element (Nrf2/ARE) small molecule agonists: qHTS cell viability counter screen in human keratinocytes (AID 1919968; active means well fitted curve in the direction sought with a large enough effect in the repeat runs; an effect the other way counts as inactive or inconclusive; further: nearly all actives have a fitted effect of over 55% in size; further: potency means the concentration at half of the fitted maximal effect)
Outline: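 KeratinoSens cells (HaCaT keratinocytes stably carrying an ARE-luciferase reporter) were seeded at 1,500 cells/well and rested 5 h at 37 C/5% CO2. They were then exposed to compounds in DMSO for 23 h. Viability was read by CellTiter-Fluor fluorescence after 1 h.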

[2] = Nuclear factor erythroid 2-related factor 2/antioxidant responsive element (Nrf2/ARE) small molecule agonists: luciferase reporter gene qHTS assay in human keratinocytes (AID 1919969); further: nearly all actives have a fitted effect of over 35% in size
[3] = molecular target: Gonadotropin-releasing hormone receptor (Homo sapiens) (UniProt P30968); assay: Human gonadotropin-releasing hormone receptor (GnRHR) small molecule agonists, calcium flux assay in GnRHR-HEK293 cells (AID 1920063); further: nearly all actives have a fitted effect of over 35% in size
Outline: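 HEK293 cells stably expressing human GnRHR were plated 18 h at 37 °C, loaded with calcium dye 1 h at 37 °C, then given compound in agonist mode; fluorescence (Ex/Em 480/540) read kinetically for 3 min at 1 s intervals.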

[4] = molecular target: KiSS-1 receptor (Homo sapiens) (UniProt Q969F8); assay: Human kisspeptin (KISS1R) small molecule agonists, calcium flux assay in KISS1R-HEK293 cells (AID 1920064; active means well fitted curve in the direction sought with a large enough effect in the repeat runs; an effect the other way counts as inactive or inconclusive)
Outline: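 HEK293 cells stably expressing human KISS1R were plated 18 h at 37 °C, loaded with calcium dye for 1 h at 37 °C, then given compound by pin tool. Fluorescence (Ex/Em 480/540) was read kinetically for 3 min.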

[5] = G protein-coupled receptor (GPCR) small molecule agonists, calcium flux assay: HEK293 wild type cell line counter screen (AID 1920065)
Outline: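 Cells were plated and cultured 18 h at 37 C/5% CO2, then loaded with calcium dye for 1 h at 37 C. Compounds in DMSO were pin-transferred in agonist mode, and fluorescence (Ex/Em 480/540) was read kinetically for 3 min at 1 s intervals.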

[6] = p53 small molecule agonists, cell-based qHTS assay with rat liver microsomes (AID 1963578)
Outline: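 Metabolic activation is supplied by rat liver microsomes with NADPH (each 0.5 mg/mL final). p53RE-bla cells incubate with compound 16 h at 37 C; reporter activity is measured by LiveBLAzer fluorescence.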

[7] = p53 small molecule agonists, cell-based qHTS assay with human liver microsomes: qHTS cell viability counter screen (AID 1963579); further: nearly all actives have a fitted effect of over 45% in size
Outline: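 After the 460/530 nm beta-lactamase read, CellTiter-Glo was added to the same wells and luminescence measured after 30 min at room temperature, giving viability of p53RE-bla cells treated 16 h with compounds plus microsomes and NADPH.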

[8] = p53 small molecule agonists, cell-based qHTS assay with rat liver microsomes: qHTS cell viability counter screen (AID 1963580); further: nearly all actives have a fitted effect of over 45% in size
Outline: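 p53RE-bla HCT-116 cells (4,000/well) rested 5 h at 37 C, then given Tox21 compounds in DMSO with rat liver microsomes (0.5 mg/mL final) plus NADPH (0.5 mg/mL final) for 16 h at 37 C. Viability read by CellTiter-Glo luminescence after 30 min at room temperature.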

[9] = p53 small molecule agonists, cell-based qHTS assay: qHTS cell viability counter screen (AID 1963581); further: nearly all actives have a fitted effect of over 45% in size
Outline: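 p53RE-bla HCT-116 cells were exposed to compounds for 16 h at 37 C; after the beta-lactamase FRET read in the same wells, CellTiter-Glo was added and luminescence (intracellular ATP) read after 30 min at room temperature.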

[10] = p53 small molecule agonists, cell-based qHTS assay (AID 1963582; active means well fitted activation curve with a large enough effect in the signal ratio in the repeat runs, not every such curve was filed as active; the % refers to the signal ratio)
Outline: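 p53RE-bla beta-lactamase reporter cells rested 5 h at 37 C/5% CO2, then received compounds in DMSO by pin transfer and were incubated 16 h at 37 C. LiveBLAzer B/G FRET substrate was loaded for 2 h at room temperature before fluorescence reading.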

[11] = molecular target: 5-hydroxytryptamine receptor 2A (Homo sapiens) (UniProt P28223); assay: 5-hydroxytryptamine receptor 2A (HTR2A) small molecule antagonists, cell-based qHTS assay (AID 1963586); further: nearly all actives have a fitted effect of over 45% in size
Outline: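 Antagonist-mode intracellular calcium assay: DOI (4 nM) added after 5 min compound pre-incubation at room temperature to dye-loaded HTR2A-CHO cells. Fluorescence followed for 3 min, sampled every second.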

[12] = molecular target: 5-hydroxytryptamine receptor 2A (Homo sapiens) (UniProt P28223); assay: 5-hydroxytryptamine receptor 2A (HTR2A) small molecule agonists, cell-based qHTS assay (AID 1963587); further: nearly all actives have a fitted effect of over 30% in size; further: potency means the concentration at half of the fitted maximal effect
Outline: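 HTR2A-CHO cells, plated 18 h at 37 C/5% CO2, dye-loaded 1 h at 37 C; compounds in DMSO added by pin tool (agonist mode). Intracellular calcium flux read as kinetic fluorescence on FDSS over 2 min at 1 s intervals.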

[13] = molecular target: Muscarinic acetylcholine receptor M1 (Homo sapiens) (UniProt P11229); assay: Cholinergic receptor muscarinic 1 (CHRM1) small molecule antagonists, cell-based qHTS assay (AID 1963588); further: nearly all actives have a fitted effect of over 40% in size
Outline: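 CHRM1-CHO calcium-flux assay, antagonist mode. Cells were seeded 18 h, dye-loaded 1 h at 37 C and given compound for 5 min at RT, then acetylcholine was added at 50nM. FDSS fluorescence was read 3 min; 15 concentrations, three runs.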

[14] = cAMP Responsive Elements (CRE) small molecule agonists, cell-based qHTS assay (AID 1963590)
Outline: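 CRE-bla HEK 293T cells in DMEM with 10% dialyzed FBS, NEAA, pyruvate and 25 mM HEPES were plated 18 h at 37 C/5% CO2, then exposed to compounds in DMSO for 3 h before LiveBLAzer B/G FRET substrate addition.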

[15] = cAMP Responsive Elements (CRE) small molecule antagonists, cell-based qHTS assay (AID 1963591; active means well fitted inhibition curve with a large enough effect in the signal ratio in the repeat runs, not every such curve was filed as active; the % refers to the signal ratio)
Outline: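 CRE-bla HEK293T cells were plated 18 h at 37 °C/5% CO2, pinned with compound in DMSO, then stimulated with NKH477 at 0.25 uM final for 3 h. LiveBLAzer B/G FRET substrate was added and plates incubated 2 h at room temperature.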

[16] = molecular target: Beta-2 adrenergic receptor (Homo sapiens) (UniProt P07550); assay: Adrenergic beta2 receptor (ADRB2) small molecule antagonists, cell-based qHTS assay (AID 1963592); further: series mostly up to about 92 µM; nearly all actives have a fitted effect of over 50% in size
Outline: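 Cells (CHO, stable ADRB2 overexpression) incubated 18-20hr at 37C; compounds added from DMSO; agonist mix (1nM isoproterenol, 100uM IBMX, 25uM Ro-20-1724) added; 0.5hr RT; d2-cAMP and anti-cAMP-cryptate added; 1hr RT; 665/615 nm read.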

[17] = molecular target: Beta-2 adrenergic receptor (Homo sapiens) (UniProt P07550); assay: Adrenergic beta2 receptor (ADRB2) small molecule agonists, cell-based qHTS assay (AID 1963593);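 further: CHO cells stably overexpressing human ADRB2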
Outline: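 CHO cells stably over-expressing ADRB2 were plated overnight at 37C, then dosed with compounds plus a stimulation mix containing 100uM IBMX and 25uM Ro-20-1724 for 0.5hr at room temperature. cAMP was measured by HTRF competition, 1hr.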

[18] = molecular target: D(2) dopamine receptor (Homo sapiens) (UniProt P14416); assay: Dopamine D2 receptor (DRD2) small molecule agonists, cell-based qHTS assay (AID 1963594); further: nearly all actives have a fitted effect of over 35% in size
Outline: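 HEK293 cells stably expressing DRD2 were cultured 24 h at 37 C, then given Ro20-1724 (0.1 mM final) and compounds for 10 min at room temperature. NKH477 (200nM) was then added for 30 min. cAMP was read by HTRF.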

[19] = molecular target: Muscarinic acetylcholine receptor M1 (Homo sapiens) (UniProt P11229); assay: Cholinergic receptor muscarinic 1 (CHRM1) small molecule agonists, cell-based qHTS assay (AID 1963589); further: nearly all actives have a fitted effect of over 35% in size
Outline: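 CHO cells stably expressing human CHRM1, seeded 18 h at 37 C/5% CO2, dye-loaded 1 h at 37 C, then given compound in agonist mode; intracellular calcium fluorescence read kinetically at 1 s intervals. Fifteen concentrations, three independent runs.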

[20] = molecular target: D(2) dopamine receptor (Homo sapiens) (UniProt P14416); assay: Dopamine D2 receptor (DRD2) small molecule antagonists, cell-based qHTS assay (AID 1963595; active means well fitted inhibition curve with a large enough effect in the signal ratio in the repeat runs, with a control signal flat; the % refers to the signal ratio)
Outline: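 Stable D2 receptor HEK293 line, 24 h after seeding. Compound preincubated 10 min, then quinpirole (12 nM) with forskolin analogue NKH477 (200 nM), 30 min, room temperature. Detection by time-resolved FRET of cAMP.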

5-hydroxytryptamine receptor 2A (Homo sapiens), sequence (P28223 whole entry, looked up): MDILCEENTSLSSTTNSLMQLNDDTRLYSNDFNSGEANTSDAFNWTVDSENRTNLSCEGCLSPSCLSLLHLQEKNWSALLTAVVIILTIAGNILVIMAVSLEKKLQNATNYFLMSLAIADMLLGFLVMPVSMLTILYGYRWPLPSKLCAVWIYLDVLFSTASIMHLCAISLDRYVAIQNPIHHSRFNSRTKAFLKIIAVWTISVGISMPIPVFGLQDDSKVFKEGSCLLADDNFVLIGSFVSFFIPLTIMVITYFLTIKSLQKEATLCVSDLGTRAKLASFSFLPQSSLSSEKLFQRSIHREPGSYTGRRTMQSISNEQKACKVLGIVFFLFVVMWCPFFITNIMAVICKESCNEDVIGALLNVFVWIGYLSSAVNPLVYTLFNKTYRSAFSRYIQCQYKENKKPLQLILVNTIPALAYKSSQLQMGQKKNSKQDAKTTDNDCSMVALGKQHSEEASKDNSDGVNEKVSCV
Beta-2 adrenergic receptor (Homo sapiens), sequence (P07550 whole entry, looked up): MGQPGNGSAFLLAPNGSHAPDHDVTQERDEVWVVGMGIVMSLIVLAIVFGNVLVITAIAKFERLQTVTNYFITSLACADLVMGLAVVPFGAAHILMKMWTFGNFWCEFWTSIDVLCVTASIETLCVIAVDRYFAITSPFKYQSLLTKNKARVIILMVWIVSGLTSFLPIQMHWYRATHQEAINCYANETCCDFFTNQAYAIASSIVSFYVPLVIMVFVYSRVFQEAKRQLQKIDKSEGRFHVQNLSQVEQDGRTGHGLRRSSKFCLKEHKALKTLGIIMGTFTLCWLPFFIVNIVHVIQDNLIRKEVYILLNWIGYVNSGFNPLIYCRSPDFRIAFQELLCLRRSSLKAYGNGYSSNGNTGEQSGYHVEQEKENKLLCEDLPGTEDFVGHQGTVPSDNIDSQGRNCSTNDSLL
Muscarinic acetylcholine receptor M1 (Homo sapiens), sequence (P11229 whole entry, looked up): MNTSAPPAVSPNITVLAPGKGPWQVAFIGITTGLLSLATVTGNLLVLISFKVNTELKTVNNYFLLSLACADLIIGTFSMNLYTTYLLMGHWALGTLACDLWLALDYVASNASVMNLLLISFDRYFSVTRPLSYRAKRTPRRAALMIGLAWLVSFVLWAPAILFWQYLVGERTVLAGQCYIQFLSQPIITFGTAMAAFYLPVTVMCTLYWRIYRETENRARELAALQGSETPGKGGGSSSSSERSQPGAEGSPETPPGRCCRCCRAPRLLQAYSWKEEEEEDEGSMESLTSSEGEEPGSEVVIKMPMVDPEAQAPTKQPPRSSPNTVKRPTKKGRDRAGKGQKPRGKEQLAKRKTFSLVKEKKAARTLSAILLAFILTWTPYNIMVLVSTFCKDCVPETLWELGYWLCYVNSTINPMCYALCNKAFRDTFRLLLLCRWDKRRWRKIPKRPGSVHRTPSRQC
Gonadotropin-releasing hormone receptor (Homo sapiens), sequence (P30968 whole entry, looked up): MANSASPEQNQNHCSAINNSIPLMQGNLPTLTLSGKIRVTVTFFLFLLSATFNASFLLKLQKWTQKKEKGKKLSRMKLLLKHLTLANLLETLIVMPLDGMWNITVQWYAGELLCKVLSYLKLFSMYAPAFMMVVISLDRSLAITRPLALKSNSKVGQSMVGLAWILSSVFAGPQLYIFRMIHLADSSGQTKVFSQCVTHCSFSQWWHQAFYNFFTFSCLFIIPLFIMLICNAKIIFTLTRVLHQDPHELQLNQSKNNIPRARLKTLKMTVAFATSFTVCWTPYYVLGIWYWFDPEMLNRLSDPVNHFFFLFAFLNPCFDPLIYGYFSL
KiSS-1 receptor (Homo sapiens), sequence (Q969F8 whole entry, looked up): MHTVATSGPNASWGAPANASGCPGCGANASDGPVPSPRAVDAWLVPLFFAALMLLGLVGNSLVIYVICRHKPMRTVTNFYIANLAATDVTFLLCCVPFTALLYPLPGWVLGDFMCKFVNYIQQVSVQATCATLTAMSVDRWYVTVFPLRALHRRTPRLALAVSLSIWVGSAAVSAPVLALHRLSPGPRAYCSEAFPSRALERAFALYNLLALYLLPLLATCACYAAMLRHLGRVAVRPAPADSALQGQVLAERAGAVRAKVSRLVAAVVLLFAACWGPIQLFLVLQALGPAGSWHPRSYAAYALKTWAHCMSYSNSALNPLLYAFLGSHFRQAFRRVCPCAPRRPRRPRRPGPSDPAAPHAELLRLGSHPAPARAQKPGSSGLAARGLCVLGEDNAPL
D(2) dopamine receptor (Homo sapiens), sequence (P14416 whole entry, looked up): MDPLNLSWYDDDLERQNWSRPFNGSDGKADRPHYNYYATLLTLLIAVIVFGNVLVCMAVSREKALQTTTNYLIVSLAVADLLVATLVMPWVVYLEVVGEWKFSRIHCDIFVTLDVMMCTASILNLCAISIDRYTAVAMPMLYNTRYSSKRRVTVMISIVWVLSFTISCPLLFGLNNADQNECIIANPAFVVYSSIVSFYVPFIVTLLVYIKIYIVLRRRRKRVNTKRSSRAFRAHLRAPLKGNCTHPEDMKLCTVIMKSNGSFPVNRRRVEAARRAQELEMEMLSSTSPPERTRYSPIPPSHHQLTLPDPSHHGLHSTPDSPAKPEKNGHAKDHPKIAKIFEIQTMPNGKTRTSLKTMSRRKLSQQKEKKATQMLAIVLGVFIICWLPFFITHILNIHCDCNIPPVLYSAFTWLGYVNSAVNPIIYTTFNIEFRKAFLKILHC

| Compound | Potency [1] | Potency [2] | Potency [3] | Potency [4] | Potency [5] | Potency [6] | Potency [7] | Potency [8] | Potency [9] | Potency [10] | Potency [11] | Potency [12] | Potency [13] | Potency [14] | Potency [15] | Potency [16] | Potency [17] | Potency [18] | Potency [19] | Potency [20] |
| --- | --- | --- | --- | --- | --- | --- | --- | --- | --- | --- | --- | --- | --- | --- | --- | --- | --- | --- | --- | --- |
| CN(C)Cc1ccccc1O | inactive | inactive | inactive | inactive | inactive | inactive | inactive | inactive | inactive | inactive | inactive | inactive | inactive | inactive | inactive | inactive | inactive | inactive |  |  |
| CC(=O)OCC1=C(C(=O)O)N2C(=O)[C@@H](NC(=O)Cc3cccs3)[C@H]2SC1 | inactive | inactive | inactive | inactive | inactive | inactive | inactive | inactive | inactive | inactive | inactive | inactive | inactive | inactive | inactive | inactive |  | inactive | inactive |  |
| CC/C=C\CCOC(=O)CCCCC | inactive | inactive | inactive | inactive | inactive | inactive | inactive | inactive |  | inactive | inactive | inactive |  | inactive | inactive | inactive |  | inactive | inactive | inactive |
| CCC1CCCCC1 | inactive | inactive | inactive | inactive | inactive | inactive | inactive | inactive | inactive | inactive | inactive | inactive | inactive | inactive | inactive | inactive | inactive | inactive | inactive | inactive |
| C=CCn1cc[n+](C)c1 | inactive | inactive | inactive | inactive | inactive | inactive | inactive |  | inactive | inactive | inactive | inactive | inactive | inactive | inactive | inactive | inactive | inactive | inactive | inactive |
| O=P(OC(CCl)CCl)(OC(CCl)CCl)OC(CCl)CCl | inactive | inactive | inactive | inactive | inactive | inactive | inactive | inactive |  | inactive | inactive | 43.4 µM (active) and 2.19 µM (active) | inactive |  | inactive | inactive |  | inactive | inactive | inactive |
| [K+] | inactive | inactive | inactive | inactive | inactive | inactive | inactive | inactive | inactive | inactive | inactive | inactive |  | inactive | inactive | inactive | inactive | inactive | inactive | inactive |
| C=C(C)C(=O)OCCCCCCCCCCCCC | inactive | inactive | inactive | inactive | inactive | inactive | inactive | inactive | inactive | inactive | inactive | inactive | inactive | inactive | inactive | inactive |  | inactive | inactive | inactive |
| O=C(O)CCCCCCCCCCCC(=O)O | 30.1 µM (active) and inactive | inactive | inactive | inactive | inactive | inactive | inactive | inactive | inactive |  | inactive | inactive | inactive |  |  | inactive | inactive | inactive | inactive | inactive |
| COC(=O)c1ccccc1C(=O)O | inactive | inactive | inactive | inactive | inactive | inactive | inactive | inactive | inactive | inactive | inactive | inactive | inactive | inactive | inactive | inactive | inactive | inactive | inactive | inactive |
| Cc1cc(C)cc(OCC2CNC(=O)O2)c1 (configuration not stated) | inactive | inactive | inactive | inactive | inactive | inactive | inactive | inactive | inactive | inactive |  | inactive | inactive | inactive | inactive | inactive | inactive | inactive | inactive |  |
| CNC(=O)NC | inactive | inactive | inactive | inactive | inactive | inactive | inactive | inactive | inactive | inactive | inactive | inactive | inactive | inactive | inactive | inactive |  | inactive | inactive | inactive |
| CC(=O)NCCO | inactive | inactive | inactive | inactive | inactive | inactive | inactive | inactive | inactive | inactive | inactive | inactive | inactive | inactive | inactive |  | inactive | inactive | inactive | inactive |
| Fc1c(F)c(F)c(Br)c(F)c1F | inactive | inactive | inactive | inactive | inactive | inactive | inactive | inactive | inactive |  | inactive | inactive |  | inactive | inactive | inactive |  | inactive | inactive | inactive |
